In the library only some 1.8% were active in any assay of this set; here they are far more common.
GSIS activator: GLuc luminescence reporter in INS-1E cells, primary screen for activators of glucose-dependent secretion of insulin | INS-1E GLuc reporter insulin secretion, 2-3 h | actives 0.61% (n = 370,000) | activation, % at 16.6 µM;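 active = lowest replicate activation of at least 40%, so every replicate reaches that level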;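 note: 0% = median of neutral control wells and 100% = median of IBMX positive control wells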
ARNT TACC3 PPI: disruptors of human ARNT/TACC3 interaction; actives 0.66% (n = 390,000); AlphaScreen His-ARNT PAS-B/GST-TACC3 binding, luminescence; TACC3 fragment carries E629A point mutation; AID 623870; inhibition, % at 9.99 µM; Q9Y6A5;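 active = mean inhibition of replicates at least 50% and at least half of replicates each reaching 50%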;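 note: 0% = complete ARNT plus TACC3 wells and 100% = ARNT alone without TACC3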
hiPSC survival: hiPSC single-cell survival enhancement | ATPlite luminescence; 100% = ROCK inhibitor wells, 0% = DMSO | actives 0.044% (n = 360,000) | survival enhancement, % at 20 µM | AID 602274; in the data active = survival enhancement above about 18%;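 note: cells exposed to compounds for 16 hours before the ATP read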
ABCB6 inh MLPCN: human ABCB6 transporter inhibition | Q9NP58 | fluorescence ratio to DMSO, % at 10 µM | actives 0.19% (n = 360,000) | K562-ABCB6 porphyrin accumulation, flow cytometry, 1 h; hits give low values;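 active = fluorescence ratio to DMSO below 75%, the collection mean minus 3 SD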;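 note: signal is porphyrin accumulated inside mitochondria; 100% equals median channel fluorescence of DMSO control wells; lower ratio means ABCB6 inhibition with less porphyrin fluorescence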
NRP1-CendR mod: alters CendR peptide binding to human NRP-1; O14786; FAM-RPARPAR peptide binding to NRP-1, fluorescence polarization; inhibition, % at 25 µM; actives 0.85% (n = 360,000);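 active = inhibition or corrected inhibition above about 18%, plus a signal ratio from 0.5 to 1.5, limit read from the data, passing the limit was not always enough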
Target sequence (O14786 whole entry, looked up): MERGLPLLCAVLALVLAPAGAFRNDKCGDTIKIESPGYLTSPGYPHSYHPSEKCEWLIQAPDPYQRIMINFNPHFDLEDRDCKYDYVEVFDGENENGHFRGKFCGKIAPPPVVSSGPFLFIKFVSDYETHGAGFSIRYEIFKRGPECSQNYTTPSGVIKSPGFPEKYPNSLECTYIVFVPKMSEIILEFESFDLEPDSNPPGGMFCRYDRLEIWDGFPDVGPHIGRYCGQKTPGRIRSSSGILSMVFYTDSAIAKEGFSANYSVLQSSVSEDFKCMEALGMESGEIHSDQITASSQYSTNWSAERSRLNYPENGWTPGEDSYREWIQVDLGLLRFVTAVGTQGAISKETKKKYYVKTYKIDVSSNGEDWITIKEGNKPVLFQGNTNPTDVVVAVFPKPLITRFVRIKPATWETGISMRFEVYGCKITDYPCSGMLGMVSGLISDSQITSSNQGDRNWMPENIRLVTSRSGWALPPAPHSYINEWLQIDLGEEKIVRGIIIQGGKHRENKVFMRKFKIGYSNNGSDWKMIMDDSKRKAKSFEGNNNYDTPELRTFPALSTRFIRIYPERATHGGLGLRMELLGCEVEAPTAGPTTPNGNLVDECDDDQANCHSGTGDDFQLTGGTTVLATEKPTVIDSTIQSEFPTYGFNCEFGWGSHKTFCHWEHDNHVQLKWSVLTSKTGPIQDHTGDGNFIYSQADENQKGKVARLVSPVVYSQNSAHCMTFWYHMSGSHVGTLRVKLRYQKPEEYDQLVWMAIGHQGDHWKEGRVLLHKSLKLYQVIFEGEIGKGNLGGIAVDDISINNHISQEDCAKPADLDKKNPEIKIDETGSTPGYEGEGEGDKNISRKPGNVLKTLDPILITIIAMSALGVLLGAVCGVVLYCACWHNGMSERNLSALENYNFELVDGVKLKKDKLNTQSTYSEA
Active calls of the source: *; / = no result given.

SMILES	GSIS activator	ARNT TACC3 PPI	hiPSC survival	ABCB6 inh MLPCN	NRP1-CendR mod
C[C@H](CO)N1C[C@H](C)[C@H](CN(C)Cc2cncnc2)Oc2cc(-c3cccnc3)ccc2S1(=O)=O	19	-3	/	/	/
COc1ccccc1CNC(=O)c1cc(-c2ccccc2C)nn1CC1CC(c2cccnc2)=NO1 (centres undefined)	0	4	3	93	25
Cc1ccc(S(=O)(=O)/N=c2\sccn2C)cc1	/	/	0	88	11
O=C(C(=O)N1CCN(c2cccc(Cl)c2)CC1)c1cn(CC(=O)N2CCOCC2)c2ccccc12	-14	-9	-1	100	32*
COc1ccc(CNC(=O)C[C@@H]2C[C@H]3c4cc(NC(=O)NC5CCCC5)ccc4O[C@H]3[C@@H](CO)O2)cc1	15	-8	/	/	/
C[C@@H]1CN([C@H](C)CO)C(=O)c2cc(N(C)C)ccc2O[C@@H](C)CCCCO[C@@H]1CN(C)Cc1ccc(C(F)(F)F)cc1	-14	9	/	/	/
Cc1noc(C)c1NC(=O)Nc1ccc2c(c1)C(=O)N([C@@H](C)CO)C[C@@H](C)[C@@H](CN(C)C(=O)NC(C)C)OCCCC[C@@H](C)O2	13	3	/	/	/
COc1ccc(NC(=S)N2CCC(c3nc4ccccc4[nH]3)CC2)c(OC)c1	/	1	0	66*	-4
C/C(=N\NC(=O)c1ccc(C)cc1)c1c(C)[nH]n(-c2ccccc2)c1=O	-32	/	0	100	8
COc1cc2ccc(CC(N)=O)cc2cc1OC	/	/	0	100	37*
CCCCn1c(-c2ccncc2)nc2c1c(=O)[nH]c(=O)n2CC(C)C	70*	16	0	98	21
C/C=C/c1ccc2c(c1)O[C@H](CN(C)CC1CCCC1)[C@@H](C)CN([C@H](C)CO)S2(=O)=O	-3	27	/	/	/
COc1ccccc1N(Cc1ccccc1)S(=O)(=O)c1cccc(C(=O)O)c1	/	-35	0	104	7
O=C(Nc1nnc(SCc2ccccc2)s1)C1=COCCO1	6	-8	1	102	24*
Cc1cccc(NC(=O)CN2C(=O)S/C(=C\C(=O)Nc3ccc(Cl)cc3)C2=O)c1	199*	1	-1	102	3
COCc1cc(=O)[nH]c(Nc2nc3ccc(C)cc3o2)n1	/	56*	0	101	3
CNC[C@H]1[C@@H](c2ccc(C#CCC3CCCC3)cc2)[C@@H](CO)N1C(=O)C1CCC1	-15	/	/	/	/
O=C(Nc1ccccc1)Nc1nnc(-c2ccccc2)o1	/	1	1	99	40*
CC(=O)c1cccc(Nc2ncnc3ccc(Br)cc23)c1	49*	/	1	98	-4
Cc1nnc2sc(SCC(=O)Nc3nccs3)nn2c1=O	8	76*	-2	96	11
COc1ccc(CCC(N)=O)cc1OC	31	-5	3	96	4
O=S(=O)(c1cccc2nsnc12)N1CCN(Cc2ccccc2)CC1	-5	3	2	98	19*
C[C@H]1CN([C@@H](C)CO)C(=O)c2cccc(NC(=O)Nc3ccc(C(F)(F)F)cc3)c2O[C@@H]1CN(C)Cc1ccc(C(=O)Nc2ccccc2N)cc1	-24	/	/	/	/
CCOC(=O)c1sc(NC(=O)/C=C/c2ccccc2)nc1C	4	0	-1	79	-1
N=C(N)SCc1ncccc1O	3	50*	-1	98	6
SMILES	GSIS activator	ARNT TACC3 PPI	hiPSC survival	ABCB6 inh MLPCN	NRP1-CendR mod
Cc1ccc(S(=O)(=O)NC(CN2CCOCC2)=NCCNS(=O)(=O)c2ccccc2)cc1	/	-8	0	97	36*
CCCCCc1ccc(OCCOCCn2c[n+](C)c3ccccc32)c(CCCCC)c1	/	/	-4	92	1
CN(C)C(=O)COC(=O)c1cccnc1Nc1ccccc1F	80*	-5	2	95	-5
Cc1cccc(C)c1NC(=O)CN1CCN(C(=O)c2ccc(OCc3cn4ccccc4n3)cc2)CC1	/	/	0	103	30*
CC1Cc2ccccc2N1C(=S)NC(=O)c1cccc(Br)c1 (centres undefined)	51*	21	1	112	3
COc1ccc(CNS(=O)(=O)c2ccc(C)cc2)cc1	9	3	1	83	28*
Oc1c(CN2CCOCC2)cc(CN2CCOCC2)cc1CN1CCOCC1	-4	-3	1	98	29*
O=C(Oc1ccc2ccccc2c1)c1cncc(Br)c1	5	30	-2	100	10
COc1cccc(NC(=O)CCC(=O)Nc2cc(OC)c(NC(=O)c3cccs3)cc2OC)c1	14	50*	0	97	0
